Screening data as filed in PubChem.
PABP1 MLLE inh: inhibitors of microRNA-mediated deadenylation, human PABP1 MLLE binding; inhibition, % at 20 µM; P11940; 360,000 compounds, 0.36% hits; AID 588489; GST-MLLE / FITC-PAM2 fluorescence polarization; in the data active = inhibition above about 35%, passing the limit was not always enough;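 note: plate controls were DMSO wells with GST-MLLE for no effect and wells lacking GST-MLLE protein for full effect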
PHOSPHO1 block: PHOSPHO1 (human) inhibition | Q8TCT1 | recombinant PHOSPHO1, absorbance phosphatase assay | inhibition, % at 13.3 µM | 290,000 compounds, 1.1% hits; in the data active = inhibition above about 60%
Target sequence (Q8TCT1 whole entry, looked up): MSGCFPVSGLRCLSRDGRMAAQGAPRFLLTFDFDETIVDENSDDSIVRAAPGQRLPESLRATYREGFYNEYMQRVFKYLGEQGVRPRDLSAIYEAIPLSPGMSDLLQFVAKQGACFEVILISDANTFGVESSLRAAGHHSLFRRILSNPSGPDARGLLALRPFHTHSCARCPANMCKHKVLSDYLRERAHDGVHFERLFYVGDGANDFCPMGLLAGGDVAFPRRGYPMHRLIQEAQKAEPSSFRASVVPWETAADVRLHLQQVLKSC
PABP polyA inh: blocks human PABP binding to poly(A) RNA; fluorescence polarization; AID 2014; 290,000 compounds, 1% hits; P11940; calls only at 35 µM;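 note: calls also rest on retests at 20 µM and on dose response follow-up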
HMGR II inh: E. faecalis class II HMG-CoA reductase inhibition; purified E. faecalis HMGR, NADPH absorbance 340 nm kinetic; inhibition, % at 10 µM; 190,000 compounds, 0.41% hits;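 active = inhibition above a set limit, the median over all tested compounds plus 3 SD, cut at about 9.5% in these data; inconclusive = no clear call, values can overlap the other calls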;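 note: enzyme runs in reverse so mevalonate oxidation gives rising NADPH absorbance; 0% = complete reaction with DMSO and 100% = background rate lacking mevalonate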
eIF4H FP inh: inhibitors of RNA binding by human eIF4H; Q15056; eIF4H fluorescence polarization binding assay; inhibition, % at 35 µM; 290,000 compounds, 0.94% hits; AID 2012;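 note: calls also rest on retests at 20 µM and on dose response follow-up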
* hit, by the source's call; i = inactive; ? = inconclusive; . = no result shown; + = active, no number. Sampled rows, rich in hits. Any-hit rate of the full collection: about 2.4%. Unless noted, the rule behind the calls is not given here.

SMILES | PABP1 MLLE inh | PHOSPHO1 block | PABP polyA inh | HMGR II inh | eIF4H FP inh
Cc1ccn(C(=O)c2ccc(NC(=O)C3CC3)cc2)n1 | -0.9 | 48.8 | i | -2.4 | 6.4
Cc1ccc(NCc2nnc(SCC(=O)O)n2-c2ccc(C)cc2)cc1 | -16.3 | 67.0* | i | -4.2 | 6.9
CCCCNC(=O)C1CC(=O)N(CCc2ccc(C)cc2)C1 (stereo not given) | -2.6 | 50.7 | i | . | -9.7
CC(C)c1ccc(C2C3CSCC=C3C(C#N)=C(N)C2(C#N)C#N)cc1 (stereo not given) | . | 18.6 | + | -7.7 | 127.5*
COc1ccccc1-c1nn2c(C3COc4ccccc4O3)nnc2s1 (stereo not given) | 29.2 | 92.1* | i | -7.1 | -10.2
Cc1ccc(C(=O)C2CC2)c(C)c1 | 11.3 | . | . | . | .
O=C(Cc1ccc(F)cc1)N1CCN=C1SCc1ccc([N+](=O)[O-])cc1 | 37.7* | -14.7 | i | -7.7 | -13.2
CC(C)Cc1nnc(NC(=O)C2CCCN(C(=O)c3ccc(Cl)cc3)C2)s1 (stereo not given) | -2.6 | . | . | . | .
C=C(C)COC(=O)C1CC2OC2CC1C(=O)OCC(=C)C (stereo not given) | -7.4 | . | . | . | .
CN1CCN(NC(=O)CN2C(=O)S/C(=C\c3c(Cl)cccc3Cl)C2=O)CC1 | 41.0* | 22.0 | i | -4.8 | 7.8
O=C(CN1CCN(c2ccccc2O)CC1)Nc1ccc2c(c1)CCC2 | -6.6 | -4.5 | + | -9.3 | 2.2*
COc1ccc(-c2nn3c(C4CCCCC4)nnc3s2)cc1OC | 34.5 | 83.4* | i | -4.5 | -6.3
Cc1ccc(C(=O)O)cc1-c1ccc(/C=C2\SC(=O)N(CC(=O)Nc3ccccc3)C2=O)o1 | -20.5 | -81.3 | i | -3.4 | 49.1
O=C(O)c1ccc2c3c(ncnc13)-c1ccccc1C2=O | . | 104.8* | ? | 0.0 | ?
O=C1CCNc2cc3ccccc3cc21 | 24.4 | -26.6 | + | 0.1 | 82.2*
CC(C)(C)c1ccc(C2(C)NC(=O)NC2=O)cc1 (stereo not given) | 6.8 | 43.3 | i | . | 9.5
OCC(O)CNC(=S)NC1CCCCC1 (stereo not given) | 42.4* | -7.2 | i | 0.1 | 4.2
COc1ccc(CC(=O)NNC(=S)Nc2ccc(Br)cc2)cc1 | 34.3 | 97.6* | i | -6.7 | 20.5
COc1ccc(NC(=O)N2CCN(c3nc(-c4cccc(OC)c4)cs3)CC2)cc1 | 16.5 | 6.7 | i | -0.7 | 1.7
Nc1c(C(=O)Nc2ccc(Br)cc2)sc2nc(N3CCOCC3)c3c(c12)CCCC3 | 11.2 | . | . | . | .
O=C(CSc1nnc(-c2cccnc2)o1)Nc1ccccc1Br | 9.5 | 30.4 | i | . | -9.4
OCCC1CN(CC2CCCCC2)CCN1CC1CCCCC1 (stereo not given) | -2.3 | -10.1 | i | . | 6.4
COc1cccc(-c2nc(=S)c3c(n2CCCO)CCCC3)c1 | 40.9* | 32.3 | i | 2.5 | 11.5
CCOc1ccccc1NC(=O)C1=C(C)NC(=O)NC1c1cccc(OC)c1OC (stereo not given) | 1.1 | 62.0* | i | 3.8 | -7.0
Cc1ccc2ncccc2c1NS(=O)(=O)c1ccccc1 | -110.5 | 97.8* | i | 3.0 | 8.4
SMILES | PABP1 MLLE inh | PHOSPHO1 block | PABP polyA inh | HMGR II inh | eIF4H FP inh
CC(=O)c1cc(O)c2ccccc2c1O | 41.3* | -22.6 | i | . | 12.8
CS(=O)(=O)c1ccc(-c2sc3ccccc3c2C(=O)NCCCN2CCOCC2)cc1 | -4.2 | . | . | . | .
COc1cccc(-c2ccc(-c3noc(-c4ccccc4F)n3)c(OC)n2)c1 | -3.8 | 0.2 | i | -0.7 | -5.8
COc1ccc(NC(=O)/C=C/c2c(Cl)nc3ccccn23)cc1 | -13.2 | 26.5 | + | -12.6 | 1.5*
CN(C(=O)CCN1C(=O)C(C)(C)Nc2ccccc21)c1ccccc1 | -10.4 | 1.3 | i | 35.7* | -8.8
CC1(C)CC(=O)c2cc(OCC(=O)N3CCCCCC3)ccc2O1 | 1.2 | 15.9 | i | 2.2 | 8.0
O=C(c1cc(COc2ccc3ncccc3c2)on1)N1CCC(O)CC1 | -5.2 | 61.5* | i | -0.8 | 3.0
Cc1ccc(C(=O)Cn2c(-c3ccccc3)noc2=O)cc1 | -4.1 | 61.5* | i | -2.8 | -6.7
CC(C)c1nc(Cl)c(C#N)c2c1CSC(C)(C)C2 | -0.9 | 11.3 | i | -1.9 | -10.5
Cc1cc(=O)oc2cc(OCC(=O)N3CCC(C(N)=O)CC3)ccc12 | 12.2 | 18.2 | i | . | -1.4
CCCC(=O)Nc1nc(C)c(-c2csc(Nc3ccc(Cl)cc3)n2)s1 | -14.4 | 20.1 | i | -2.1 | 16.7
CC(=O)Nc1ccc(N2C(=O)CSC2c2cccc(Br)c2)cc1 (stereo not given) | 8.4 | 46.3 | i | . | 0.1
Cc1ccc(-c2cc(C(=O)N/N=C/c3ccc([N+](=O)[O-])o3)c3ccccc3n2)o1 | -2.4 | 12.3 | + | . | 76.1*
COCC(=O)OCC(=O)Nc1ccc(Cl)cc1[N+](=O)[O-] | 11.8 | 31.9 | i | -2.0 | 5.7
CC(C)N1CC(C(=O)Nc2ccc(C#N)cc2)CC1=O (stereo not given) | 3.0 | 8.8 | i | . | -11.0
O=C(CSc1nnc(C2COc3ccccc3O2)o1)N1CCCC1 (stereo not given) | 39.2* | -102.2 | i | 0.6 | 6.2
c1ccc(Cc2nnc3sc(-c4ccccn4)nn23)cc1 | 32.0 | 65.6* | i | -2.3 | 3.8
CN(C)CCc1cc2c(c3c1ccc1ccccc13)OCO2 | 11.3 | 39.0 | i | . | -8.9
Cc1ccc2[nH]c(=O)c(CNC(C)C)cc2c1 | -17.3 | 62.1* | i | 2.0 | 0.8
S=c1[nH]nc(-c2ccccc2Cl)n1/N=C/C=C/c1ccco1 | -11.6 | 28.8 | + | . | 92.1*
Cc1ccc(NS(=O)(=O)c2c(C)nc3sccn3c2=O)c(C)c1 | 2.8 | 15.1 | i | . | -1.0
COc1ccc(C)cc1NC(=O)C(Sc1nnnn1C)c1ccccc1 (stereo not given) | -2.2 | 5.8 | i | 14.6* | 5.3
O=C1[C@@H]2[C@H](C(=O)N1CC(O)COCc1ccccc1)C1C=C[C@H]2C1 (stereo not given in full) | -5.1 | . | . | . | .
Cc1ccc(Cn2c([N+](=O)[O-])cnc2C)cc1 | 9.7 | -32.0 | i | -5.3 | -11.3
COC(=O)C1=C(C)N(Cc2ccco2)C(=O)N[C@@H]1c1ccccc1 | 3.6 | -3.7 | i | 10.9* | -0.9
Cc1cc(=O)[nH]c(SCC(=O)Nc2ccc(S(N)(=O)=O)cc2)n1 | 21.4 | -20.5 | + | 0.1 | 62.8*
CCCCn1c(-c2cccs2)nc2nc3ccccc3nc21 | -0.2 | 27.4 | i | -4.1 | -13.6
Cc1cccc(Nc2nnc(SC/C(O)=C(\C#N)c3nc4ccccc4[nH]3)s2)c1 | -71.0 | 16.5 | i | -3.8 | 36.2
COc1ccc(C(=O)NNC(=O)C(=O)Nc2cccc3ccccc23)cc1 | 14.7 | 10.3 | i | . | 16.0
